PubChem BioAssay (EPA / NIEHS)
Activity calls are given as the source filed them. The calls were made as follows, unless noted: active = hit-call score of the fitted dose curve at least 0.9, where 1 is the maximum; inactive = score below 0.9.

Test system: not listed separately
Assay: CCTE_Deisenroth_H295R-HTRF_384WELL_TESTOSTERONE: CCTE's H295R-HTRF Assay Evaluation of Testosterone Concentration, Deisenroth Lab (AID 2284373)
Conditions: actives raise or lower the signal
Outline: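 Secreted testosterone was quantified by HTRF immunoassay of medium from human adrenocortical H295R cells after 48 h chemical exposure at 0.001–100 uM final. Gain or loss was fitted against DMSO. ATP-based viability was read on matched wells, five experimental replicates.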

With `CCSC(=O)N1CCCCCC1` as the compound, how does the outcome read?
Its outcome is “inactive”.

With `CC(C)(C)C(=O)C(Oc1ccc(Cl)cc1)n1cncn1` (stereo not given) as the compound, how does the AC50 read?
Its AC50 is 8.94 µM (active).

For `CCCCC(C#N)(Cn1cncn1)c1ccc(Cl)cc1` (stereo not given), which outcome is on record?
The outcome was “inactive”.

Test system: not listed separately
Assay: CCTE_Deisenroth_H295R-HTRF_384WELL_CTOX: Cytotoxicity Assessment in CCTE's H295R-HTRF Assay, Deisenroth Lab (AID 2284380; active = hit-call score of the fitted dose curve at least 0.9, where 1 is the maximum)
Conditions: not given
Outline: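 Luminescent ATP viability readout (CellTiter-Glo 2.0), multiplexed on plates used for hormone sampling, after 48 h chemical exposure. Human H295R cells; final concentrations 0.001–100 uM in nine steps, technical triplicates, five experiments; DMSO baseline.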

For `CCSC(=O)N1CCCCCC1`, which outcome is on record?
The outcome was “inactive”.

Which outcome does the source give for `CC(C)(C)C(=O)C(Oc1ccc(Cl)cc1)n1cncn1` (stereo not given) here?
Its outcome is “inactive”.

With `CCCCC(C#N)(Cn1cncn1)c1ccc(Cl)cc1` (stereo not given) as the compound, how does the outcome read?
Its outcome is “inactive”.

Test system: TTR (gene 7276)
Assay: CCTE_GLTED_hTTR_0.125uM: CCTE's human Transthyretin (hTTR) Inhibition Assay, with 0.125uM TTR, Great Lakes Toxicology and Ecology Division (GLTED) Lab (AID 2284431);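 also: hits lower the fluorescence signal relative to DMSO baseline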
Conditions: not given
Outline: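 Fluorescence (380 ex, 475 em) reported the ANSA probe remaining bound to 0.125uM human transthyretin. Chemicals were incubated with the protein for 2 hours; activity was scored as loss of signal against DMSO negative control.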

Which AC50 does the source give for `Cn1c(-c2ccccc2)cc(-c2ccccc2)[n+]1C` here?
Its AC50 is 27.8 µM (active).

For `N#Cc1c[nH]cc1-c1cccc2c1OC(F)(F)O2`, which AC50 is on record?
The AC50 was 0.5 µM (active).

Which AC50 does the source give for `CCOP(=O)(OCC)Oc1nc(Cl)c(Cl)cc1Cl` here?
The AC50 was 0.395 µM (active).

For `CC(C)NC(=O)N1CC(=O)N(c2cc(Cl)cc(Cl)c2)C1=O`, which AC50 is on record?
Its AC50 is 2.51 µM (active).

With `COP(=S)(OC)Oc1ccc([N+](=O)[O-])c(C)c1` as the compound, how does the AC50 read?
The AC50 was 8.85 µM (active).

For `COc1cc(Cl)c(OC)cc1Cl`, which AC50 is on record?
The AC50 was 4.26 µM (active).

For `CCOc1nc(C(Cl)(Cl)Cl)ns1`, which AC50 is on record?
Its AC50 is 5.26 µM (active).

Which AC50 does the source give for `CO/N=C(/C1=NOCCO1)c1ccccc1Oc1ncnc(Oc2ccccc2Cl)c1F` here?
Its AC50 is 5.22 µM (active).

For `O=C1C2CC=CCC2C(=O)N1SC(Cl)(Cl)Cl` (stereo not given), which AC50 is on record?
Its AC50 is 21.1 µM (active).
